# Compound activity: PubChem BioAssay, National Center for Advancing Translational Sciences (NCATS)
# This is a sample that favours compounds with a hit; in the whole collection about 9.3% have one here.
# ELG1 repair inh: ELG1-dependent DNA repair inhibition. Potency, µM (doses to about 46.1 µM), for inactives: at the top dose activity change, negative = inhibition, actives largely listed as inhibitors. HEK293T ELG1-luciferase reporter, luminescence, 16 h; DNA damage induced by 5-fluorouridine. hit rate 2.3% among 330,000. AID 504467; also: % is scaled to controls: 0 for no effect and ±100 for the full control effect; nearly all actives have a fitted effect of over 55% in size
#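 Step one: seed 2,000 cells per well. Step two: pin-transfer compound or DMSO alongside 5-fluorouridine. Step three: incubate 16 hr, 37 °C, 5% CO2. Step four: add ONE-Glo, wait 30 min, read luminescence.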
# SMN2 splice enh: enhancers of SMN2 splice variant expression; HEK293 SMN2-luciferase splicing reporter, luminescence, 30-36 h; Potency, µM (top dose mostly 46.1 µM), for inactives: at the top dose activity change, positive = activation, most hits filed as activators; hit rate 2.8% among 210,000; AID 1458; also: % of control where 0% means no effect; nearly all actives have a fitted effect of over 55% in size
#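 qHTS luciferase splicing reporter: luminescence rises when SMN2 exon 7 is included in transfected HEK293 cells. Compound exposure lasted 30-36 h at 37C, with 4.5 mM final sodium butyrate as control, followed by a ONE-Glo read.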
# NPC1 promoter act: NPC1 promoter activation; Huh7 NPC1 promoter luciferase reporter, 24 h; Potency, µM (highest dose often 9.22 µM), for the others: top-dose activation, usual class: activators; hit rate 2.4% among 320,000; AID 485313; also: % of control where 0% means no effect; nearly all actives have a fitted effect of over 60% in size
#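 Stable NPC1-promoter luciferase Huh7 line; cpd (DMSO) 24 h, 37 °C, 5% CO2; Amplite luciferase reagent 10 min RT; luminescence readout. qHTS format.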
# ELG1 genotox: induces genotoxicity in HEK293T cells with luciferase-tagged ELG1; HEK293T ELG1-luciferase reporter, luminescence, 16 h; Potency, µM (highest dose often 46 µM), inactives show at the top dose activity change, positive = activation, hits mostly activators; hit rate 1.3% among 330,000; AID 504466; also: % of control where 0% means no effect; nearly all actives have a fitted effect of over 60% in size
#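 ELG1-luciferase HEK293T cells, 2,000/well; compound pinned in; 16 hr, 37 °C, 5% CO2; ONE-Glo, 30 min RT; luminescence on CCD imager.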
# Rab9 prom act: Rab9 promoter activation; Huh7 Rab9 promoter-luciferase reporter, luminescence, 24 h; Potency, µM (highest dose often 9.22 µM), for the others: top-dose activation, negative = inhibition, usual class: activators; hit rate 2.8% among 320,000; also: % of control where 0% means no effect; nearly all actives have a fitted effect of over 60% in size
#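 Cell-based reporter: Huh7 stable for Rab9 promoter-driven luciferase, plated in reduced-serum medium with 10% FBS at 1500 cells/well, compound-treated 24 h at 37 °C, luminescence read after 10 min reagent.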
# FLuc counter: firefly luciferase modulation, counter-screen for miR-21 project; P08659; purified FLuc, Km substrates, luminescence inhibition; Potency, µM (top dose mostly 57.5 µM), inactives show at the top dose activity change, negative = inhibition, actives largely listed as inhibitors; hit rate 6.9% among 360,000; AID 588342;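 also: plate controls were vehicle for no effect and reference inhibitor for full effect; nearly all actives have a fitted effect of over 55% in size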
# Target sequence (P08659 whole entry, looked up): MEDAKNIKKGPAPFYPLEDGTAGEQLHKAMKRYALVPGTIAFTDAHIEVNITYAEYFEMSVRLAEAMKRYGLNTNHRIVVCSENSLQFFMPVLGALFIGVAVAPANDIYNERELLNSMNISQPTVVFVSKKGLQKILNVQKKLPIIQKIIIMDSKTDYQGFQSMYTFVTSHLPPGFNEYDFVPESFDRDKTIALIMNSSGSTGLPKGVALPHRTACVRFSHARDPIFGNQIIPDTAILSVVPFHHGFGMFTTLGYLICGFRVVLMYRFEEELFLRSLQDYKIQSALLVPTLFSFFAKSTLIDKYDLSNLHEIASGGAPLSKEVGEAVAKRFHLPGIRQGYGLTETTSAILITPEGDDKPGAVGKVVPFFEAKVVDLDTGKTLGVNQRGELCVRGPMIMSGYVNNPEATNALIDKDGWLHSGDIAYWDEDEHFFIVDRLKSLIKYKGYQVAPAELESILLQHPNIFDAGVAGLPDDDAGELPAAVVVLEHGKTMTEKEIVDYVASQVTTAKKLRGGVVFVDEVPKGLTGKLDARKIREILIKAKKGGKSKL
#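 Purified P. pyralis luciferase, 10 nM final, with Km-level 10 uM D-luciferin and 10 uM ATP in 50 mM Tris acetate pH 7.5, 10 mM Mg acetate, 0.01% Tween-20, 0.05% BSA; 6-point qHTS titration about 60 µM downward; luminescence read.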
# The depositor's hits bear a star; u = inconclusive; x = no result given; [ ] = dose if it differs, or a comment. Calls follow the shape of the dose curve; as a rule, active = well fitted curve in the direction sought with a large enough effect; inconclusive = small, poorly fitted or top-dose-only effect, or another doubt; inactive = no such curve, though single readings can be large; an effect the other way counts as inactive or inconclusive. Potency is read from the fitted curve at half-maximal effect.
SMILES,ELG1 repair inh,SMN2 splice enh,NPC1 promoter act,ELG1 genotox,Rab9 prom act,FLuc counter
O=C(c1ccc2c(c1)OCO2)N1CCCc2ccccc21,u,x,3%,u,-2%,u
Cc1cccc(C)c1OCC(=O)NNC(=O)CCNC(=O)c1ccco1,5%,x,-1%,-3%,1%,-1%
FC(F)(F)Oc1ccc(Nc2nc3ccccc3o2)cc1,u,u,2.5µM*,u,u,8.5µM*
O=C(c1cc(Sc2ccc(Cl)cc2)nc2ccccc12)N1CCN(c2ccccn2)CC1,u,-39%,-2%,-21%,-5%,-5%
CN(CC(=O)Nc1ccc(F)cc1)C(=O)CN1C(=O)NC2(CCCc3ccccc32)C1=O (centres undefined),-3%,x,-3%,1%,-1%[1.84 µM],3%
CC(C)N1C(=O)CCC1C(=O)NCc1ccc(F)cc1Cl (centres undefined),-3%,x,1%,0%,4%,-12%
O=C1CSC(=Nc2ccccc2Cl)N1,17%,-11%,-1%,11%,1%,-16%
CC1=N/C(=C\c2ccc(OC(C)C)cc2)C(=O)N1c1ccc(C(=O)O)cc1,0%,-9%,0%,6%,-4%,12µM*
Cc1cscc1NC(=O)/C=C/C(=O)O,u,x,11%,-1%,0%,-5%
Clc1ccc2oc(-c3cccnc3)nc2c1,u,-2%,u,9%,u,15µM*
COc1ccc(CCNC(=O)C2CC(c3ccccc3[N+](=O)[O-])=NO2)cc1 (centres undefined),u,27%,u,21%,u,19µM*
CN(C)CCCOC(=O)c1sc2ccccc2c1Cl,u,x,-8%,4%,0%,24µM*
CC(C)(C)c1ccc(-c2nnc(SCCN3C(=O)c4ccccc4C3=O)o2)cc1,-2%,9%,0%,-3%,-2%,15µM*
CCCCc1cc(=O)oc2cc(C)cc(OCC(=O)Nc3ccccn3)c12,u,x,2µM*,u,2.5µM*,8.5µM*
O=c1cnc2ccccc2n1Cc1ccc(Br)cc1,5%,x,6%,6%,19%,27µM*
Cc1ccc(CNC(=O)c2c3c(nc4ccccc24)C(=O)N(C2CCCCC2)C3)cc1,x,x,x,x,x,-11%
S=C(NCCc1ccccc1)N1CCN(C(=S)NCCc2ccccc2)CC1,u,x,-2%,-4%,-1%,-6%
O=C(NCCCn1ccnc1)c1cc2c(s1)CCCCC2,27%,9%,8%,u,8%,17µM*
COc1ccc(NC(=O)Cc2nnc(SCC(=O)Nc3nccs3)n2C)cc1,-1%,x,7%,2%,4%,15µM*
CCOc1cc(C(=O)Nc2ccc(NC(=O)c3cc4ccccc4o3)c(OC)c2)cc(OCC)c1OCC,x,0%,x,x,x,-7%
COc1cccc(-c2csc(NC(C)=O)n2)c1,u,28µM*,4µM*,10µM*,4µM*,15µM*
O=C(CCC1CCCC1)NNC(=O)c1cc2ccccc2cc1O,7%,x,1%,-5%,-2%,-1%
CCOC(=O)c1ccc(NC(=O)CN2C(=O)CSC2=O)cc1,17%,-9%,-13%,2%,1%,21µM*
CCOC(=O)c1c(NC(=O)c2ccco2)sc2c1CCCC2,2%,-12%,9%,12%,1%,3%
COC(=O)C1=C(C(=O)OC)[C@@H]2N(C)c3ccccc3[C@@]23C[C@@H](C(=O)OC)N(S(=O)(=O)c2ccc([N+](=O)[O-])cc2)C3=N1,x,3%[9.22 µM],x,x,x,x
N/C(=N\OC(=O)COc1ccc2ccccc2c1)c1ccncc1,6%,x,-4%,-3%,2%,u
O=C1CC2(CCN(C(=O)c3ccccc3[N+](=O)[O-])CC2)Oc2ccccc21,-4%,x,-5%,-11%,-3%,-1%
